Active and inactive are the calls of the source. Rule for the calls: active = hit-call score of the fitted dose curve at least 0.9, where 1 is the maximum; inactive = score below 0.9.
Assay: ATG_AP_1_CIS: Attagene CIS-FACTORIAL HepG2 Assay for human Activator Protein 1 (AP-1) (AID 2282931)
Conditions: HepG2 Attagene cis-factorial AP-1 reporter mRNA; actives raise or lower the signal
Description: ATG_CIS is a cell-based, multiplexed-readout assay that uses HepG2, a human liver cell line, with measurements taken at 24 hours after chemical dosing in a 24-well plate.ATG_AP_1_CIS is one of 52 assay component(s) measured or calculated from the ATG_CIS assay. It is designed to make measurements of mRNA induction, a form of inducible reporter, as detected with fluorescence intensity signals by Reverse transcription polymerase chain reaction (RT-PCR) and Capillary electrophoresis technology.Data from the assay component ATG_AP_1_CIS was analyzed into 1 assay endpoint. This assay endpoint, ATG_AP_1_CIS, was analyzed with bidirectional fitting relative to DMSO as the negative control and baseline of activity. Using a type of inducible reporter, measures of mRNA for gain or loss-of-signal activity can be used to understand the reporter gene at the transcription factor-level as they relate to the gene FOS and JUN. Furthermore, this assay endpoint can be referred to as a primary readout, because this assay has produced multiple assay endpoints where this one serves a reporter gene function. To generalize the intended target to other relatable targets, this assay endpoint is annotated to the dna binding intended target family, where the subfamily is basic leucine zipper.
Human liver HepG2 cells are transiently transfected with multiple reporter transcription units (MRTUs) in 6-well plates using FuGene 6 reagent (Roche; 3 ml FuGene/1 mg DNA). The MRTU constructs are regulated by a cis-regulating element (promoter). […] A major difference between the CIS and TRANS system is that in CIS activities of endogenous TFs are measured, whereas the TRANS assay evaluates changes in activities of exogenous, chimeric NR-Gal4 proteins. […] At the end of 24 hour incubation, total RNA was isolated using TriZol reagent (Invitrogen). The isolated RNA is then reverse-transcribed using oligo(dT) primer and Mo-MLV reverse transcriptase (Invitrogen) with DNAse I (Ambion) treatment for 30 min. The one-tenth of the produced cDNA was amplified by PCR using Taq DNA polymerase (Invitrogen) and two reporter sequence-specific primers. The PCR products were fluorescently labeled by primer extension with 6-arboxyfluorescein (6-FAM) 5'-labeled reporter sequence-specific primer (2 min at 95 C, 20 s at 68 C and 10 min at 72 C) and these products were digested with 5U of HpaI (New England Biolabs) for 2h at 37 C. The fragments were purified using Qiaquick PCR columns (Qiagen), analyzed on an ABI 3130xL genetic analyzer (Applied Biosystems) with peak positions identified by using a set of X-rhodamine (ROX)-labeled MapMarker1000 molecular weight standards (BioVentures). The raw capillary electrophoresis data was processed using Attagraph software (Attagene).

Structure (SMILES) | outcome | AC50
C[C@H](CCC(=O)NCC(=O)O)[C@H]1CC[C@H]2[C@@H]3[C@H](O)C[C@@H]4C[C@H](O)CC[C@]4(C)[C@H]3C[C@H](O)[C@]12C | inactive | 
C[Si]1(C)O[Si](C)(C)O[Si](C)(C)O1 | inactive | 
O=c1[nH]c(=O)c2cn[nH]c2[nH]1 | inactive | 
CN(C)CCOc1ccc(/C(=C(/CCCl)c2ccccc2)c2ccccc2)cc1 | inactive | 
NCC1CCCC(CN)C1 (stereo not given) | inactive | 
C#CC(C)N(C)C(=O)Nc1ccc(Cl)cc1 (stereo not given) | inactive | 
C/C=C(\C)C(=O)OCCc1ccccc1 | inactive | 
C[C@@H]1CCN(C(=O)[C@H](CCCN=C(N)N)NS(=O)(=O)c2cccc3c2NC[C@H](C)C3)[C@@H](C(=O)O)C1 | inactive | 
Nc1ccc2cc(S(=O)(=O)O)cc(O)c2c1N=Nc1ccccc1C(F)(F)F | inactive | 
C=CCOC(=O)CCCCCC | inactive | 
C=C(C)C(=O)OCCOC1CC2CC1C1C=CCC21 (stereo not given) | inactive | 
O=C(CC(=O)c1ccccc1)c1ccccc1 |  | 80.1 µM (active)
CCCCCCC(O)CCCCCCCCCCC(=O)O (stereo not given) | inactive | 
CC1CC(O)CC(C)(C)C1 (stereo not given) | inactive | 
COc1cc(Cl)c(OC)cc1N | inactive | 
Cc1ncc[nH]1 | inactive | 
O=C(O)COCC(=O)O | inactive | 
CS(C)=O | inactive | 
CCCCCC(C=O)=Cc1ccccc1 | inactive | 
Clc1ccc(C(c2ccccc2Cl)C(Cl)Cl)cc1 (stereo not given) |  | 100 µM (active)

Structure (SMILES) | outcome | AC50
COc1ccccc1[N+](=O)[O-] | inactive | 
CCN(CCC#N)c1ccc(N=Nc2ccc([N+](=O)[O-])cc2)cc1 | inactive | 
CCCSc1ccc2nc(NC(=O)OC)[nH]c2c1 | inactive | 
Cc1[nH]c(=O)c(C#N)cc1-c1ccncc1 | inactive | 
COC(=O)c1ccc(C)cc1C1=NC(C)(C(C)C)C(=O)N1 (stereo not given) (tested in a mixture with another compound) | inactive | 
CCOC(=O)CCc1ccccc1 | inactive | 
CC(=O)CC(=O)Nc1ccc(C)cc1C | inactive | 
CC(O)C1CCCCC1 (stereo not given) | inactive | 
Oc1ccc2cc(SSc3ccc4cc(O)ccc4c3)ccc2c1 |  | 100 µM (active)
CCCCCCCCCCCC(=O)OCC(O)CO (stereo not given) |  | 158 µM (active)
CSCCC=O | inactive | 
CCCCCCCC(=O)OCCCCCC | inactive | 
OCC(O)c1ccccc1 (stereo not given) | inactive | 
FC(F)(F)COCC(F)(F)F | inactive | 
CC1(C)CCC[C@]2(C)[C@H]3CCO[C@]3(C)CC[C@@H]12 |  | 151 µM (active)
c1ccc(CN(Cc2ccccc2)Cc2ccccc2)cc1 | inactive | 
Oc1c(Cl)cc(Cl)c(Cl)c1Cc1c(O)c(Cl)cc(Cl)c1Cl | inactive | 
CCCCCCCCc1ccc(S(=O)(=O)O)cc1 | inactive | 
O=C1OC2(c3ccccc31)c1ccc(O)c(Br)c1Oc1c2ccc(O)c1Br | inactive | 
Cc1cc(CCC(=O)OCCOCCOCCOC(=O)CCc2cc(C)c(O)c(C(C)(C)C)c2)cc(C(C)(C)C)c1O | inactive | 

Reference: PubChem BioAssay (EPA / NIEHS)
